Results on 55 molecules are retold here after PubChem BioAssay AID1259417 (TB Discovery Research, Infectious Disease Research Institute, 2018).

A short description of the test: M. tuberculosis growth inhibition, HTS (AID 1259417).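 Note: bacteria grown with compound for 5 days at 37 °C.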 As to conditions: stronger effect = higher value, concentration not given here.
Where [1] appears, read: M. tuberculosis DsRed fluorescence growth inhibition.
Where [2] appears, read: M. tuberculosis growth inhibition.

The structures appear in SMILES notation. The whole screen tested about 1,100 compounds, of which about 760 (69%) were called active. The rule behind the calls is not given here. So high a share suggests a set chosen from earlier hits. The list shows a part of the results.

With `Cc1cccc(NC(=S)NCCN2CCN(c3ccc(F)c(Cl)c3)CC2)c1C`, the inhibition is 9.39% (inactive) under setting [1] and -14% under setting [2].
`Cc1cc(C(C)(C)C)ccc1OCCCCn1ccnc1`: the inhibition by setting is: under setting [1], 99.4% (active); under setting [2], 99.7%.
For the molecule `COC(=O)c1ccc(NC(=O)CSc2nnc(Cc3ccc(OC)cc3)o2)cc1`, the inhibition was 18.7% (active) under setting [1] and 53.1% under setting [2].
As to `Cc1ccc2nsnc2c1S(=O)(=O)Nc1cccc2cccnc12`, the inhibition under setting [1] is 100% (active) and the inhibition under setting [2] was found to be 99.4%.
The like results for `CCOC(=O)c1c(NC(=O)c2cccc(OC(C)=O)c2)sc(CC)c1-c1ccccc1` were, in that order, 2.11% (inactive) and -5.86%.
Regarding `CCOC(=O)CSc1nnc(-c2cc(OC)c(OC)c(OC)c2)o1`, the inhibition is 85.2% (active) under setting [1] and 90.4% under setting [2].
The like results for `Cc1cc(Nc2ccc(C)c(C)c2)n2ncc(-c3ccccc3)c2n1` were, in that order, 5.96% (active) and 38.3%.
The like results for `CCOC(=O)CSc1nc(N)c(C#N)c(-c2cccs2)c1C#N` were, in that order, -3.66% (inactive) and 10.2%.
With `CC(=O)c1ccc(NC(=O)NC(C)C23CC4CC(CC(C4)C2)C3)cc1` (stereo not given), the inhibition runs as follows: under setting [1], 98.3% (active); under setting [2], 94.8%.
As to `O=C(OCc1ccc(F)cc1)c1ccc2ccccc2n1`, the inhibition is, setting by setting: under setting [1], 3.6% (inactive); under setting [2], 5.51%.
The like results for `CCOC(=O)c1ccc(NC(=O)c2ccc(C)s2)cc1` were, in that order, 91.5% (active) and 65.1%.
The like results for `O=C(Nc1nccs1)c1ccc(CSc2ccccc2)o1` were, in that order, 28.2% (active) and 69.6%.
The like results for `Cc1ccc(C)c(-c2nnc(NC(=O)c3ccccc3F)o2)c1` were, in that order, 80.6% (active) and 85.5%.
Consider `CN(C)C(=S)Nc1nc2ccccc2s1`, for which the inhibition reads like this: under setting [1], 99.7% (active); under setting [2], 99.8%.
The like results for `O=C(c1cccc(Cl)c1)N1N=C(c2ccc(Cl)cc2)CC1(O)C(F)(F)F` (stereo not given) were, in that order, 7.75% (inactive) and 23.1%.
Regarding `COc1ccc2nc(C)cc(SCC(=O)OC(C)C)c2c1`, the inhibition under setting [1] is 89.3% (active) and the inhibition under setting [2] was 99.6%.
For `CN(C)c1ccc(Nc2nc(-c3ccccn3)cs2)cc1`, the inhibition under setting [1] was 54.1% (active) and the inhibition under setting [2] amounted to 38.2%.
As for `CC(=O)Nc1nc2ccccc2n1Cc1ccccc1`, the inhibition by setting is: under setting [1], 81.5% (active); under setting [2], 85.5%.
The like results for `CCOC(=O)COc1ccc(S(=O)(=O)Nc2cccc(Cl)c2C)cc1` were, in that order, 14.4% (active) and 55.5%.
The like results for `CC1=CC(C)(C)Nc2ccc(OC(=O)c3cccnc3)cc21` were, in that order, 9.4% (active) and 36.8%.
Regarding `CC(C)(C)c1ccc(C(=O)Nc2nnc(-c3ccco3)o2)cc1`, the inhibition by setting is: under setting [1], 88.2% (active); under setting [2], 89.7%.
Consider `Cc1ccc2c(c1)c1ncnc(N3CCc4ccccc4C3)c1n2C`, for which the inhibition is, setting by setting: under setting [1], 99.1% (active); under setting [2], 100%.
The like results for `CC(C)(C)c1ccc(OCCn2c(N)nc3ccccc32)cc1` were, in that order, 70.4% (active) and 90.4%.
The like results for `Cc1c(CNC(=O)c2cnn3c2NC(c2ccc(Br)cc2)CC3C(F)(F)F)cnn1C` (stereo not given) were, in that order, 57.6% (active) and 17.9%.
Regarding `Cc1ccc(-c2csc(NC(=O)C[n+]3cc(-c4ccc(C)cc4)n4c3CCC4)n2)cc1`, the inhibition was 13.7% (inactive) under setting [1] and 7.92% under setting [2].
The like results for `Cc1ccc(Cc2ccc(C(=O)Nc3ccc(C)c(C)c3)o2)cc1` were, in that order, 99.7% (active) and 99.7%.
Regarding `CCOC(=O)C1=C(c2ccc(C)cc2)C(=O)c2ccccc2C1=O`, the inhibition by setting is: under setting [1], 14.4% (inactive); under setting [2], 16.3%.
The like results for `c1ccc(CC2CCN(c3nc4ccccc4n4cnnc34)CC2)cc1` were, in that order, 57.6% (active) and 39.3%.
Turning to `COc1ccc(C(=O)CCN2CCCC(C)C2)cc1` (stereo not given), the inhibition was 13.2% (inactive) under setting [1] and 13.2% under setting [2].
`O=C(Nc1nnc(-c2ccc(Cl)cc2)o1)C1CCCCC1`: the inhibition under setting [1] was 0.632% (inactive) and the inhibition under setting [2] is 5.51%.
The like results for `CC(=O)Oc1cc2c(cc1Cl)C1(CC(c3ccccc3Cl)O2)CC(C)(C)NC(=S)N1` (stereo not given) were, in that order, -2.34% (inactive) and -4.82%.
The like results for `COc1ccc(Cc2nnc(SCC(=O)NCc3ccco3)o2)cc1` were, in that order, 32.4% (active) and 54.8%.
Consider `Oc1ccc(CSc2ccccc2)c2cccnc12`, for which the inhibition by setting is: under setting [1], 29% (active); under setting [2], 45.1%.
The like results for `CCOC(=O)C(C)Sc1nnc(NC(=O)c2ccc(C)c([N+](=O)[O-])c2)s1` (stereo not given) were, in that order, -5.3% (inactive) and 0.339%.
Regarding `CCCCC(=O)Nc1nnc(-c2ccc(Cl)s2)o1`, the inhibition was 0.12% (inactive) under setting [1] and 19.7% under setting [2].
The like results for `COc1ccc2[nH]cc(CCNC(=S)Nc3ccc(Nc4ccccc4)cc3)c2c1` were, in that order, -2.93% (inactive) and -13.6%.
The like results for `O=c1c2ccccc2nc(C=Cc2ccc([N+](=O)[O-])o2)n1-c1cccc(O)c1` were, in that order, 6.18% (inactive) and -1.52%.
Take `O=C(CCN1C(=O)C2C3C=CC(C4CC34)C2C1=O)Oc1cccc2cccnc12` (stereo not given): the inhibition is 100% (active) under setting [1] and 101% under setting [2].
With `CCn1c(Sc2ncnc3ccccc23)nc2ccccc21`, the inhibition under setting [1] was 33.7% (active) and the inhibition under setting [2] worked out at 57.9%.
Regarding `Cc1ccc2sc(N(CCCn3ccnc3)C(=O)c3ccco3)nc2c1C`, the inhibition is 98.6% (active) under setting [1] and 98.1% under setting [2].
Consider `Cc1cc(OCCCn2ccnc2)ccc1Cl`, for which the inhibition by setting is: under setting [1], 98.9% (active); under setting [2], 99.6%.
With `Cc1ccc(-c2nn(-c3ccccc3)cc2CNCc2ccccc2)cc1`, the inhibition is 33.4% (active) under setting [1] and 66.5% under setting [2].
The like results for `Cc1ccc(-c2nnc(NC(=O)c3ccccc3C)o2)c(C)c1` were, in that order, 84.4% (active) and 87.2%.
As for `CCn1nnc(NC(=O)COc2ccc(C3CCCCC3)cc2)n1`, the inhibition under setting [1] is 37% (active) and the inhibition under setting [2] amounted to 86.6%.
Regarding `O=C(NC(=S)N1CCCC1)c1ccc(-c2ccccc2)cc1`, the inhibition under setting [1] is 44.2% (active) and the inhibition under setting [2] was 47%.
The like results for `COc1cccc(C=NNc2nc(=O)[nH]nc2C)c1O` were, in that order, 91.7% (active) and 94.9%.
The like results for `Cc1cccc(C(=O)Nc2sc3c(c2C(=O)N2CCCC2)CCC3)c1` were, in that order, -0.854% (inactive) and -7.24%.
The like results for `COC(=O)c1ccc2nc(C)cc(Nc3ccc(OCc4ccccc4)cc3)c2c1` were, in that order, 92.1% (active) and 99.7%.
In the case of `CSc1nsc(SCC(=O)N2CCN(c3ccccc3)CC2)n1`, the inhibition by setting is: under setting [1], 98.3% (active); under setting [2], 98.7%.
The like results for `COC(=O)C(C)Oc1ccc2c(=O)c(Oc3ccccc3Br)coc2c1` (stereo not given) were, in that order, 59.3% (active) and 82.3%.
The like results for `Cc1cccc(N2CCN(C3=NC(=O)C(=C4CCCCC4)S3)CC2)c1` were, in that order, 84.8% (active) and 77.9%.
The like results for `O=C(OCC(=O)N1CCCCC1)c1cc2ccccc2cc1O` were, in that order, 47.8% (active) and 88.2%.
Regarding `CCCCOc1ccc(C(=O)Nc2nnc(-c3ccncc3)o2)cc1`, the inhibition runs as follows: under setting [1], 18.1% (active); under setting [2], 42.4%.
Consider `CC1CC(C)CN(C(=O)Nc2ccc(Cl)c(Cl)c2)C1` (stereo not given), for which the inhibition under setting [1] is 9.98% (inactive) and the inhibition under setting [2] was 2.73%.
For the molecule `O=C(NCCc1ccc(Cl)cc1)C1CCC(CNc2c(N3CCCCC3)c(=O)c2=O)CC1` (stereo not given), the inhibition under setting [1] is 96.1% (active) and the inhibition under setting [2] worked out at 90%.

Broadly, the inhibition is the drop in the measured response relative to a control, in per cent.
